Measured values: the supplement of paper PMC10849652
Of roughly 7,900 targets only a part is listed; those with a hit were picked by preference. About 0.6% of all pairs of compound and target were hits. Values without a mark were called inactive.

Experiments:
Assay in all cases: log2 fold change, soluble protein after heating vs DMSO (PISA); higher = thermal stabilisation; K562 cells, 10 uM, 30 min; active = over 0.2 and 3.5 SD of the protein, either way, in both replicates (recomputed)
[1] = compound: NC(=O)Nc1cc(-c2cccc(F)c2)sc1C(=O)N[C@H]1CCCNC1
Procedure, shortened: (§1)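 K562 cells at 2×10^6 cells/mL were treated for 30 min with 10 μM compound, and aliquots were heated for 3 min over 48°C-58°C before pooling. Extraction used PBS with 0.5% NP-40 at 4°C, and soluble protein was the supernatant after 21,000xg for 90 min, measured by TMTpro 16plex LC-MS/MS with channel sums equalised. Thermal stability values, relative to control samples and from duplicates, are log2 fold changes.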

[2] = compound: NC(=O)c1cnc(N[C@@H]2CCCC[C@@H]2N)nc1Nc1cccc(-n2nccn2)c1
Procedure, shortened: as §1

[3] = compound: NC1(c2ccc(-c3nc4ccn5c(=O)[nH]nc5c4cc3-c3ccccc3)cc2)CCC1
Procedure, shortened: as §1

[4] = compound: NCC(=O)Nc1ccc(-n2nc(C(F)(F)F)cc2-c2ccc3c(ccc4ccccc43)c2)cc1
Procedure, shortened: as §1

entinostat = compound: Nc1ccccc1NC(=O)c1ccc(CNC(=O)OCc2cccnc2)cc1 [entinostat]
Procedure, shortened: as §1

vorinostat = compound: O=C(CCCCCCC(=O)Nc1ccccc1)NO [vorinostat]
Procedure, shortened: as §1

silmitasertib = compound: O=C(O)c1ccc2c(c1)nc(Nc1cccc(Cl)c1)c1ccncc12 [silmitasertib]
Procedure, shortened: as §1

[5] = compound: O=C1NC(=O)C(c2cnc3ccccn23)=C1c1cn2c3c(cc(F)cc13)CN(C(=O)N1CCCCC1)CC2
Procedure, shortened: as §1

citarinostat = compound: O=C(CCCCCCNC(=O)c1cnc(N(c2ccccc2)c2ccccc2Cl)nc1)NO [citarinostat]
Procedure, shortened: as §1

[6] = compound: c1cc(OCCN2CCCCC2)cc(-c2n[nH]c3ccc(-c4nnc[nH]4)cc23)c1
Procedure, shortened: as §1

entospletinib = compound: c1cn2cc(-c3ccc4cn[nH]c4c3)nc(Nc3ccc(N4CCOCC4)cc3)c2n1 [entospletinib]
Procedure, shortened: as §1

UniProt Q8N357, sequence (Q8N357 whole entry, looked up): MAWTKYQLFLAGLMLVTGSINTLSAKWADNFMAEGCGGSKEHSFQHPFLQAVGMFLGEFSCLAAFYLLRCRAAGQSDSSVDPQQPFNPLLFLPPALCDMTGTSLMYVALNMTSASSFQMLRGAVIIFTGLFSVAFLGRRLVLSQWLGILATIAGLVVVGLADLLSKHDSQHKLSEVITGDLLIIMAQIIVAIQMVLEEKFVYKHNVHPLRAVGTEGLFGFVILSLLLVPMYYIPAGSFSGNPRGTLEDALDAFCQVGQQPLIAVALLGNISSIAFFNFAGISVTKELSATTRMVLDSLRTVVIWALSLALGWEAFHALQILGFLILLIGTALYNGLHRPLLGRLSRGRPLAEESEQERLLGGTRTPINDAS
UniProt P35711, sequence (P35711 whole entry, looked up): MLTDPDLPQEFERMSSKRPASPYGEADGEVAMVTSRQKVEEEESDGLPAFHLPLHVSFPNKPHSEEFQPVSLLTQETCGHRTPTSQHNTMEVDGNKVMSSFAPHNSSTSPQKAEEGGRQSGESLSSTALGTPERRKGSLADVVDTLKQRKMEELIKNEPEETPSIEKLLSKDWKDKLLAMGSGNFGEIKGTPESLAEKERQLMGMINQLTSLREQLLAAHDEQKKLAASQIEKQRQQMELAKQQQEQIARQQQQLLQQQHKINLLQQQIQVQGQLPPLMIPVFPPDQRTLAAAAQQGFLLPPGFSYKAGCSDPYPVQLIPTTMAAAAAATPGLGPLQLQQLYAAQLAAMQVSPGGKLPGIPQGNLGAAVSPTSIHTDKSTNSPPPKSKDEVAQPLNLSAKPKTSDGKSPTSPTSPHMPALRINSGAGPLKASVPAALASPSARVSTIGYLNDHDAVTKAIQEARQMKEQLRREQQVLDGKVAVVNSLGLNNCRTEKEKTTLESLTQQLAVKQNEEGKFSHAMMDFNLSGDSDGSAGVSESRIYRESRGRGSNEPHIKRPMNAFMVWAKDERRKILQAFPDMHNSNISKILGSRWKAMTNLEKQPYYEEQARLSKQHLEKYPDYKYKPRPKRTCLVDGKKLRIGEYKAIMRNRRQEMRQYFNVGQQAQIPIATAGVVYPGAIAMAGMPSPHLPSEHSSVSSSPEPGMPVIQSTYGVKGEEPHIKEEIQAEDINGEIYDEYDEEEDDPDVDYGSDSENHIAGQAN
UniProt Q13428, sequence (Q13428 whole entry, looked up): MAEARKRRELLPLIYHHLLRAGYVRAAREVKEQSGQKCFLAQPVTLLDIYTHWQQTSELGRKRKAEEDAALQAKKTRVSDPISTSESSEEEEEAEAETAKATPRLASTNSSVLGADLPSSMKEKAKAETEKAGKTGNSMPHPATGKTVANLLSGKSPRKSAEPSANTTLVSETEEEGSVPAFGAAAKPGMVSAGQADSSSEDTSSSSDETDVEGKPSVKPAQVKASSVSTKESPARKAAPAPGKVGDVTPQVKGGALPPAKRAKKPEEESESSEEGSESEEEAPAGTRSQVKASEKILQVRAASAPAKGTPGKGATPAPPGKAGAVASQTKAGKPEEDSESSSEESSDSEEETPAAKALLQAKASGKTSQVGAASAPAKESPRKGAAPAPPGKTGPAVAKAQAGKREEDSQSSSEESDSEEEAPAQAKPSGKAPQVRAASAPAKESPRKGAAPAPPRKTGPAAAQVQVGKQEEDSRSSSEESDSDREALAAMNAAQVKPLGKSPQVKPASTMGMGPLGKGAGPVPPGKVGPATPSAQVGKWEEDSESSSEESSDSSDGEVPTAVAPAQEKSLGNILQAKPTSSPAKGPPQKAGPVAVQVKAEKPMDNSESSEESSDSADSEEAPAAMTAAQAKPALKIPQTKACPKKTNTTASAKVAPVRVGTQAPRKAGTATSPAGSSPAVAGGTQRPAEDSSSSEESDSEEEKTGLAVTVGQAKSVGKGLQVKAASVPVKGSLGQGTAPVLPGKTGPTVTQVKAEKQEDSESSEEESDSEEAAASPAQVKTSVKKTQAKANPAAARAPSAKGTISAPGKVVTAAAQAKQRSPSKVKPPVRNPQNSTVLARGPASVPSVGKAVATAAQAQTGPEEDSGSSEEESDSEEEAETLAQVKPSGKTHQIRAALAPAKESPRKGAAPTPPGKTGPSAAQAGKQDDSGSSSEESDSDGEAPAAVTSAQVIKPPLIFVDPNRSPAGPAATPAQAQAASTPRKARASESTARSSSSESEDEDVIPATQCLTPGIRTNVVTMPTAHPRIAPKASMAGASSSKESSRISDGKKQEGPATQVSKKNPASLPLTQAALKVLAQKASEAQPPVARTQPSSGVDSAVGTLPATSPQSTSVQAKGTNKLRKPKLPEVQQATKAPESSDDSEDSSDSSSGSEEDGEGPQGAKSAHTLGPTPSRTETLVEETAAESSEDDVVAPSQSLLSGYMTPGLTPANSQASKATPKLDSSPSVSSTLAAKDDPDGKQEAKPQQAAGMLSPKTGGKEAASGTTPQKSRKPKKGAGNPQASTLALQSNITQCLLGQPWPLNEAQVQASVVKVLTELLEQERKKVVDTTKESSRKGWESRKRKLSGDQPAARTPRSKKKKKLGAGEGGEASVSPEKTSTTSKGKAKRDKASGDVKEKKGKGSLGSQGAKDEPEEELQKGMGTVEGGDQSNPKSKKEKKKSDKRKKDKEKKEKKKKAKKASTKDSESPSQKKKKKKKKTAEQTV
UniProt Q96QD8, sequence (Q96QD8 whole entry, looked up): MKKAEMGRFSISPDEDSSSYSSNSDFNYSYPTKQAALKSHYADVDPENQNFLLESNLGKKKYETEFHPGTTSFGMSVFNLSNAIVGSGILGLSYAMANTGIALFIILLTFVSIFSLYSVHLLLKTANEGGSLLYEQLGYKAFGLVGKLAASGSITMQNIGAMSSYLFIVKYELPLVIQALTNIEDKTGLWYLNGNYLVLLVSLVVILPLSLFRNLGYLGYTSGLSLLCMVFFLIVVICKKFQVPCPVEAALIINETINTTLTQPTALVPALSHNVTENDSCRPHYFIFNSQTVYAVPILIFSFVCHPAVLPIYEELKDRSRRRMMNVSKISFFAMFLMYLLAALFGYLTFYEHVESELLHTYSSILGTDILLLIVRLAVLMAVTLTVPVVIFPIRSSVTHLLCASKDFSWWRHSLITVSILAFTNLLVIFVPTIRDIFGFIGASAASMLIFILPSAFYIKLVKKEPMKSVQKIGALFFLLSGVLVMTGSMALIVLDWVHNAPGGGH
UniProt Q9H5L6, sequence (Q9H5L6 whole entry, looked up): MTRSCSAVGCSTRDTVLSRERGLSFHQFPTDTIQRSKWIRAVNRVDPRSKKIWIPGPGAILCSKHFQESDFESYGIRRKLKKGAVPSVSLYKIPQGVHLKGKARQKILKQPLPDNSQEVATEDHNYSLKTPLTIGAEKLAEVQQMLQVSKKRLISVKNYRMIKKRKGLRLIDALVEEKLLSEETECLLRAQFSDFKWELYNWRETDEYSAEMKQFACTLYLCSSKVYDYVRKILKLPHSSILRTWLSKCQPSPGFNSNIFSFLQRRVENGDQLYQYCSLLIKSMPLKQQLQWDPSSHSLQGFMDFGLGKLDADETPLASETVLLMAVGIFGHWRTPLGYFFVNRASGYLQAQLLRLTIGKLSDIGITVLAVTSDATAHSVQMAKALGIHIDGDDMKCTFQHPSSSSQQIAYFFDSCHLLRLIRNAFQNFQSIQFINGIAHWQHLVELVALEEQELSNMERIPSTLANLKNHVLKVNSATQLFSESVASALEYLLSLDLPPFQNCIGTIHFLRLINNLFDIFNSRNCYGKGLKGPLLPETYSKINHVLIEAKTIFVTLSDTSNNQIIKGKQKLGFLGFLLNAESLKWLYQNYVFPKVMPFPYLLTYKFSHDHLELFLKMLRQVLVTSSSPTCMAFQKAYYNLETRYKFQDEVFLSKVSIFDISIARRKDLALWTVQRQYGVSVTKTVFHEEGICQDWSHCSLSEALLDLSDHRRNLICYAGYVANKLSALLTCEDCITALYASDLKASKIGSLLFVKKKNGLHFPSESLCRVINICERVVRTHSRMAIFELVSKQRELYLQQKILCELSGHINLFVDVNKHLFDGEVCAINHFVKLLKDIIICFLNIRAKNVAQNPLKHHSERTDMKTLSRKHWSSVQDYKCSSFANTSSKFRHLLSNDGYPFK
UniProt Q92609, sequence (Q92609 whole entry, looked up): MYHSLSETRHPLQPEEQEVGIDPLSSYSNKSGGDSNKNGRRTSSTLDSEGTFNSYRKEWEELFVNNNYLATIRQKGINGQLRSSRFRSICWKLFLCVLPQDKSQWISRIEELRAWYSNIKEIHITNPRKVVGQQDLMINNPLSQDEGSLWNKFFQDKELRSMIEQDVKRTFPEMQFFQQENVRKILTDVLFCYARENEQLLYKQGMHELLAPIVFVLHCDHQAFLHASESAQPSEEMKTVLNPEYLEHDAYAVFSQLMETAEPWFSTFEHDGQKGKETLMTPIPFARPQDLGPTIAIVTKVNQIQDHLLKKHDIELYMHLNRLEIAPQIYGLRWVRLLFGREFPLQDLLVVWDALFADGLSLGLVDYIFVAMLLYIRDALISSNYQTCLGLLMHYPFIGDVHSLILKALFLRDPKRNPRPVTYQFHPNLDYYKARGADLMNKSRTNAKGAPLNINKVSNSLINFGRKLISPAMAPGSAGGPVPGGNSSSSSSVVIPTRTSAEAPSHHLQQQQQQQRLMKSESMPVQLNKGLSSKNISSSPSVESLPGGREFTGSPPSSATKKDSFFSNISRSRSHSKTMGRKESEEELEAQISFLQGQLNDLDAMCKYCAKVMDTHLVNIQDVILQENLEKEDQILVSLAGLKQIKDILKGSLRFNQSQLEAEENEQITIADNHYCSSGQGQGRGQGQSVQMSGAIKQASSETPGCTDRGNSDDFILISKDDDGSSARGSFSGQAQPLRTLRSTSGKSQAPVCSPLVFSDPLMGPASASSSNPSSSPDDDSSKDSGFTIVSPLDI
UniProt Q5JUR7, sequence (Q5JUR7 whole entry, looked up): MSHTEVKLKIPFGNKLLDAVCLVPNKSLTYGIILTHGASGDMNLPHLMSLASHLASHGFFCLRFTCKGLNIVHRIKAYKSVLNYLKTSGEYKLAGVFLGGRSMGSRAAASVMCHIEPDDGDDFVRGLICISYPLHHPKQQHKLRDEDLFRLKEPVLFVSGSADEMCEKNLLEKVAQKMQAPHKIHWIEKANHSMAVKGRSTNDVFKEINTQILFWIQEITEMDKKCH

Row | Target | log2 fold change [1] | log2 fold change [2] | log2 fold change [3] | log2 fold change [4] | log2 fold change (entinostat) | log2 fold change (vorinostat) | log2 fold change (silmitasertib) | log2 fold change [5] | log2 fold change (citarinostat) | log2 fold change [6] | log2 fold change (entospletinib)
1 | TK1 (UniProt K7ERV3) | -0.127 | -0.054 | -0.005 | 0.022 | -0.071 | -0.003 | -0.039 | -0.116 |  |  | 
2 | TANK (UniProt Q92844) | 0.076 | 0.041 | -0.035 | 0.023 | -0.001 | -0.084 | 0.064 | 0.028 | -0.022 | 0.01 | -0.076
3 | SLC35F6 (UniProt Q8N357) | -0.068 | 0.045 | -0.161 | 0.005 | -0.185 |  | 0.023 | 0.074 | -0.026 | 0.025 | -0.011
4 | TM9SF4 (UniProt Q92544) | 0.024 | 0.064 | -0.061 | 0.032 | -0.01 | 0.146 | 0.03 | -0.011 | 0.044 | -0.057 | 0.022
5 | STK4 (UniProt Q13043) | 0.248 (active) | -0.031 | -0.1 | 0.006 | -0.041 | 0.011 | -0.015 | -0.031 | 0.064 | -0.122 | -0.024
6 | SPECC1 (UniProt Q5M775) | -0.126 | -0.053 | -0.124 | -0.132 | -0.007 | 0 | 0.08 | -0.06 | -0.213 | -0.091 | 0.085
7 | TELO2 (UniProt Q9Y4R8) | -0.039 | -0.1 | -0.207 | 0.037 | 0.039 | 0.137 | 0.067 | 0.117 | 0.009 | -0.075 | 0.044
8 | TBC1D5 isoform 2 (UniProt Q92609) | -0.006 | -0.103 | -0.233 | -0.058 | 0.029 | 0.086 | 0.031 | -0.076 | 0.111 | -0.094 | -0.02
9 | TGFBRAP1 (UniProt Q8WUH2) | 0.065 | -0.03 | -0.209 | -0.006 | -0.013 | 0.256 | 0.056 | 0.069 | -0.367 | 0.013 | 0.056
10 | TACC2 (UniProt O95359) | -0.013 | -0.027 | -0.052 | -0.187 | 0.035 | -0.033 | 0.116 |  | 0.003 | -0.073 | -0.009
11 | SLC25A42 (UniProt Q86VD7) | 0.121 | 0.021 | -0.015 | 0.05 | -0.027 | -0.102 | -0.033 | -0.034 | -0.015 | -0.046 | 0.055
12 | SLC38A2 (UniProt Q96QD8) | -0.023 | -0.046 | -0.037 | -0.12 | 0.018 |  | 0.054 | 0.014 | 0.025 | -0.088 | -0.02
13 | TENT5C (UniProt Q5VWP2) | -0.095 |  | 0.006 | -0.32 | 0.035 | -0.104 | -0.038 |  | 0.144 | -0.133 | 0.019
14 | SPAG9 isoform 4 (UniProt O60271) | -0.101 | -0.164 | -0.09 | -0.199 | 0.034 |  | 0.014 |  | -0.048 | -0.017 | 0.003
15 | TM7SF2 (UniProt O76062) | 0.057 |  |  | -0.276 | 0.119 |  |  |  |  |  | 
16 | SRFBP1 (UniProt Q8NEF9) | 0.038 | 0.198 | 0.211 |  | -0.071 | 0.009 | 0.054 | 0.122 | 0 | 0.116 | -0.082
17 | SNRK (UniProt Q9NRH2) | -0.19 |  |  |  | -0.046 |  |  |  | 0.26 | 0.325 | -0.27
18 | SMPD4 isoform 2 (UniProt Q9NXE4) |  | -0.1 | 0.014 | -0.03 |  | 0.216 | -0.058 |  |  |  | 
19 | SUPT5H isoform 2 (UniProt O00267) |  |  |  | -0.046 |  |  |  |  |  |  | 
20 | SLC39A1 (UniProt Q9NY26) |  |  |  |  |  | 0.181 |  |  |  |  | 
21 | SMARCB1 (UniProt Q12824) | -0.023 |  |  | -0.261 | -0.005 | -0.158 |  |  | -0.171 | -0.103 | 0.887 (active)
22 | TAOK2 (UniProt Q9UL54) |  |  | -0.01 |  |  | 0.081 | -0.009 | 0.184 | 0.056 | 0.12 | -0.038
23 | SREBF1 isoform 4 (UniProt P36956) |  |  | -0.565 (active) |  |  |  | 0.01 | 0.057 | 0.095 | 0.007 | 0.015
24 | TATDN2 (UniProt Q93075) | -0.115 | 0.003 |  | -0.126 | 0.009 | 0.004 |  | 0.067 | -0.52 (active) | 0.06 | -0.046
25 | TCOF1 isoform 6 (UniProt Q13428) | 0.281 |  | -0.07 | 0.077 | 0.23 |  | 0.028 |  | 0.18 | -0.042 | -0.006

Row | Target | log2 fold change [1] | log2 fold change [2] | log2 fold change [3] | log2 fold change [4] | log2 fold change (entinostat) | log2 fold change (vorinostat) | log2 fold change (silmitasertib) | log2 fold change [5] | log2 fold change (citarinostat) | log2 fold change [6] | log2 fold change (entospletinib)
26 | SLC27A1 (UniProt Q6PCB7) | 0.026 | -0.012 | -0.016 | 0.038 | -0.013 |  | -0.039 | 0.014 |  |  | 
27 | SP2 (UniProt Q02086) | 0.164 | -0.144 |  |  | -0.018 |  |  |  | -0.063 | -0.293 | 0.07
28 | SYK (UniProt P43405) |  |  |  | -0.029 |  |  |  | 0.075 | -0.029 | -0.123 | 0.015
29 | TAF6L (UniProt Q9Y6J9) | -0.038 | -0.067 | -0.061 |  | 0.033 | 0.248 | 0.303 |  |  |  | 
30 | SLC35B4 (UniProt Q969S0) | -0.006 | -0.052 | -0.094 | -0.072 | -0.002 |  | -0.034 | -0.069 | -0.009 | -0.06 | 0.033
31 | TCOF1 isoform 3 (UniProt Q13428) | 0.283 |  |  |  | 0.008 | 0.205 |  | 0.067 | 0.105 | -0.146 | 0.399
32 | TBP (UniProt P20226) |  | 0.095 | 0.015 | 0.033 |  |  | 0.183 | -0.025 | 0.013 | -0.041 | 0.012
33 | SLC9A6 isoform 3 (UniProt Q92581) |  | 0.009 |  |  |  |  |  |  | -0.066 | 0.172 | 0.052
34 | SLC35A1 (UniProt P78382) | -0.05 | -0.015 | -0.069 | 0.1 | -0.065 |  | 0.021 | 0.028 | 0.047 | -0.106 | -0.142
35 | THAP9 (UniProt Q9H5L6) |  | 0.021 | 0.024 |  |  |  | 0.049 |  |  |  | 
36 | SOX5 (UniProt P35711) | 0.035 | -0.064 | -0.015 | 0.03 | -0.129 |  | 0.018 |  |  |  | 
37 | TC2N (UniProt Q8N9U0) |  | 0.015 | -0.067 | -0.13 |  |  | -0.186 |  |  |  | 
38 | TM7SF3 (UniProt Q9NS93) | 0.091 | 0.048 | -0.359 (active) |  | 0.076 |  | 0.066 |  | 0.179 | 0.084 | -0.081
39 | TEX30 (UniProt Q5JUR7) |  | -0.101 | -0.097 | -0.1 |  | 0.121 | 0.073 | -0.04 |  |  | 
40 | TBC1D2 (UniProt Q9BYX2) |  | -0.078 | -0.181 |  |  | -0.022 | 0.26 | 0.058 | -0.026 | -0.202 | -0.015
41 | SSB (UniProt E7ERC4) |  |  | -0.168 | -0.065 |  | -0.176 | 0.022 |  |  |  | 
42 | SSBP4 (UniProt Q9BWG4) | 0.177 | 0.041 | -0.024 |  | -0.084 | -0.107 | -0.008 |  | 0.018 | -0.093 | 0.119
43 | SLC8B1 (UniProt Q6J4K2) |  | -0.078 |  | 0.034 |  | -0.031 |  |  |  |  | 
44 | SLC46A1 (UniProt Q96NT5) |  | -0.143 |  | 0.137 |  | -0.005 |  |  | -0.061 | 0.01 | 0.078
45 | SNX2 isoform 2 (UniProt O60749) | 0.043 | -0.004 |  | -0.264 | 0.088 |  |  | -0.183 | 0.065 | -0.1 | -0.255
46 | SRCAP (UniProt Q6ZRS2) | -0.079 |  | 0.001 | -0.041 | 0.077 | -0.039 | -0.022 |  | 0.014 | 0.001 | 0.029
47 | TANGO6 (UniProt Q9C0B7) | -0.007 | -0.002 | -0.167 |  | 0.035 |  | 0.084 | 0.017 | -0.071 | -0.089 | -0.089
48 | SLC35B1 isoform 2 (UniProt P78383) | -0.054 |  | -0.029 | -0.057 | 0.041 |  | 0.261 | 0.138 | -0.052 | -0.327 | -0.154
49 | SPIRE1 (UniProt Q08AE8) |  | -0.025 | 0.063 | -0.04 |  | -0.035 | -0.008 | 0.224 | 0.022 | 0.023 | -0.085
50 | SSBP4 (UniProt U3KPY3) |  |  | -0.014 | 0.016 |  |  | 0.133 |  |  |  | 
